According to PubChem BioAssay (NCATS):
Values joined by “and” are separate entries in the source; they are usually repeats but may differ in a detail not shown here. Equal entries are not always repeated. Inconclusive results are not listed. Active and inactive are the calls of the source. Unless noted, calls come from the whole dose curve; as a rule, active = well fitted curve in the direction sought with a large enough effect; inconclusive = small, poorly fitted or top-dose-only effect, or another doubt; inactive = no such curve, though single readings can be large; an effect the other way counts as inactive or inconclusive.

Tests used:
[1] = Cell Viability - Jurkat (AID 426;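 active = dose-dependent loss of cell ATP signal giving a full or clear fitted curve, ranked by lower potency value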; note: potency is the fitted concentration of half-maximal effect); details: qHTS
In short: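 Cytotoxicity was scored as loss of cellular ATP, measured by luciferase-based luminescence, in Jurkat clone E6-1 cells after 40 h compound treatment; tamoxifen and doxorubicin served as positive controls.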

[2] = Cell Viability - Hek293 (AID 427;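 active = compounds whose dose-response curve shows a full or clear partial loss of cell viability, called from curve shape rather than a numeric limit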;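 note: potency is the fitted concentration of half-maximal effect; cells exposed to compound for 40 hours at 37 °C before reading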); details: qHTS
In short: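 HEK293 cells in complete medium were exposed to compound for 40 hr at 37 °C, then cellular ATP was read by CellTiter-Glo luminescence. Data were normalized to DMSO (basal) and 100 uM tamoxifen (100% inhibition), and AC50 came from Hill fits.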

[3] = Cell Viability - HepG2 (AID 433; calls by dose curve;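 note: potency is the fitted concentration of half-maximal effect; potency for ATP loss meaning cytotoxicity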); details: qHTS
In short: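 HepG2 hepatocellular carcinoma cells (1500/well) were treated with compounds for 40 h at 37 °C in complete medium; intracellular ATP was read by CellTiter-Glo luminescence. Data were normalized to DMSO and 100 uM tamoxifen, and AC50 came from Hill fits.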

[4] = Cell Viability - SK-N-SH (AID 435; calls by dose curve;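 note: potency is the fitted concentration of half-maximal effect; compound exposure lasted 40 h at 37 °C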); details: SK-N-SH neuroblastoma cell viability qHTS
In short: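 SK-N-SH human neuroblastoma cells (1500/well) were exposed to compounds in complete medium for 40 h at 37 °C, and intracellular ATP was then measured by CellTiter-Glo luminescence. AC50 was taken from Hill fits, normalized to DMSO and 100 uM tamoxifen.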

[5] = molecular target: Mitogen-activated protein kinase 10 (Mus musculus) (UniProt Q61831); assay: JNK3 AlphaScreen Assay (AID 530; active = well fitted curve in either direction with a large enough effect, not every such curve was filed as active;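 note: kinase came from lysate of stimulated human HepG2 cells; signal reports phosphorylation of biotinylated GST-cJun 1-79 at Ser73 with 10 µM ATP; % is set by controls: 0 for no effect and ±100 for the full control effect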); details: JNK3 lysate, c-Jun phosphorylation; series mostly up to 57.1 µM
In short: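 Kinase buffer: 20 mM Tris-HCl pH 7.6, 10 mM MgCl2, 1 mM DTT, 0.1 mM Na3VO4, 0.01% Tween-20; ATP 10 uM. Substrate biotin-GST-cJun(1-79), enzyme from activated HepG2 lysates. Detection by Ser73 phospho-antibody AlphaScreen.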

[6] = Cell Viability - NIH 3T3 (AID 541); details: NIH 3T3 cell viability, qHTS; activity change, negative = cytotoxicity: at 92.2 µM (top of the series);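 note: plate controls were DMSO alone for no effect and tamoxifen positive control for full effect; nearly all actives have a fitted effect of over 25% in size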
In short: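 In this cytotoxicity screen, acute toxicity is scored as an ATP drop measured by CellTiter-Glo in NIH 3T3 fibroblasts following a 40 hr, 37 °C incubation with compound.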

[7] = Cell Viability - H-4-II-E (AID 543); details: H-4-II-E rat hepatoma viability; series mostly up to 92.2 µM; note: % is set by controls: 0 for no effect and ±100 for the full control effect; nearly all actives have a fitted effect of over 35% in size
In short: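 AC50 from Hill-modelled qHTS concentration-response curves. H-4-II-E rat hepatoma cells in complete medium, 40 hr exposure at 37 °C, viability by CellTiter-Glo ATP luminescence.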

[8] = Cell Viability - Mesenchymal (AID 546); details: mesenchymal cells viability, qHTS; activity change, negative = cytotoxicity: at 91.7 µM (top of the series);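 note: cells exposed to compound for 40 hours before reading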
In short: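 CellTiter-Glo luminescence (intracellular ATP, 20 min room temperature) after 40 hr compound exposure at 37 °C of 1000 glomerulus-derived human kidney mesenchymal cells/well; AC50 values obtained by fitting qHTS concentration-response data to the Hill equation.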

[9] = Cellular Toxicity (caspase-3) HepG2 (AID 654); details: HepG2 caspase-3 activation, luminescence, 0% = DMSO only, 100% = tamoxifen; series mostly up to 92.2 µM;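 note: cells exposed to compound for 16 hours before reading; 0% = DMSO alone and 100% = caspase signal from 100 µM tamoxifen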
In short: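 Concentration-response AC50 values reflect caspase-3/7 induction in HepG2 cells after 16 hours of compound exposure, quantified by luminescence from liberated aminoluciferin and referenced to 100 uM tamoxifen as full stimulation.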

[10] = Cellular Toxicity (caspase-3) HUV-EC-C (AID 656); details: HUV-EC-C cells, caspase-3 activation (apoptosis), vehicle = 0, 100 µM tamoxifen = 100%; series mostly up to 92.2 µM
In short: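 HUV-EC-C endothelial cells, 1000/well, were pre-incubated 5 hr at 37°C, then exposed to compounds for 16 hr at 37°C. Caspase-Glo 3/7 luminescence was read after 20 min at room temperature. AC50 came from Hill fits, normalized to DMSO and 100 uM tamoxifen.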

[11] = Cellular Toxicity (caspase-3) BJ (AID 658); details: BJ fibroblasts, luminescence, normalized: DMSO 0%, staurosporine 100%; series mostly up to 91.7 µM
In short: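 Caspase-Glo 3/7 luminescence, read 1 hr after reagent at room temperature, in normal BJ fibroblasts exposed 16 hours at 37 °C. AC50 values from Hill-equation concentration-response, scaled between DMSO basal and 10 uM staurosporine as 100%.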

[12] = Cellular Toxicity (caspase-3) MRC-5 (AID 659); details: MRC-5 cells, luminescence, normalized: DMSO 0%, 10 µM staurosporine 100%; series mostly up to 91.7 µM
In short: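 Luminescent Caspase-Glo 3/7 read-out (1 h, room temperature) after a 16 h, 37 °C compound exposure of MRC-5 lung fibroblasts at 1500 cells/well. Concentration-response AC50 from Hill equation; 0% DMSO, 100% 10 uM staurosporine.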

[13] = Cellular Toxicity (caspase-3) Mesangial (AID 660); details: mesangial cells, normalized: DMSO 0%, 100 µM tamoxifen 100%; series mostly up to 91.7 µM;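 note: combined caspase 3 and 7 activity read by Caspase-Glo luminescence; cells exposed to compound for 16 h before the caspase read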
In short: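 AC50 values come from Hill-equation fits of caspase 3/7 activation, measured as Caspase-Glo luminescence in human glomerular mesangial cells exposed to compound for 16 h at 37 °C; 100% set by 100 uM tamoxifen.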

[14] = Cellular Toxicity (caspase-3) NIH 3T3 (AID 666); details: NIH 3T3 caspase-3 activation, apoptosis/toxicity, 0% DMSO, 100% is 100 µM tamoxifen; series mostly up to 92.2 µM;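 note: 0% = DMSO basal and 100% = 100 µM tamoxifen stimulation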
In short: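 Activity: caspase-3/7 induction, NIH 3T3 cells, 16 hr treatment at 37°C, luminescent Caspase-Glo detection; AC50 via Hill equation.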

[15] = Cellular Toxicity (caspase-3) Renal Proximal Tubule (AID 667); details: renal proximal tubule cells, primary cells freshly taken from rat, solvent-only wells 0%, staurosporine 100%; series mostly up to 91.7 µM;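 note: cells exposed to compound for 16 hours at 37 °C before detection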
In short: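 Primary rat proximal tubule cells, 1000/well, 5 h plating at 37 °C, then compound 16 h at 37 °C. Caspase-Glo 3/7 reagent, 1 h RT, luminescence. Normalized to DMSO (basal) and 10 uM staurosporine (100%); Hill-fit AC50.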

[16] = MultiTox-Fluor Cytotoxicity Assay - LYMP1-003 - Live Cells (AID 962); details: LYMP1-003 lymphoblastoid cells, MultiTox-Fluor live-cell protease fluorescence; series mostly up to 92.2 µM;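 note: 0% = DMSO only and full loss = 92 µM tetraoctylammonium bromide; cytotoxic hits lower the live-cell protease signal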
In short: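 Human lymphoblastoid line LYMP1-003 in complete culture medium, treated 16 hr with titrated compounds. Viable cells quantified via cell-permeant GF-AFC substrate fluorescence; AC50 derived by Hill fitting.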

[17] = Cell Viability - LYMP1-003 - Assay at 40 hr (AID 964); details: LYMP1-003 lymphoblastoid viability; series mostly up to 92.2 µM; note: % is set by controls: 0 for no effect and ±100 for the full control effect; nearly all actives have a fitted effect of over 60% in size
In short: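 Acute toxicity is scored as a concentration-dependent loss of intracellular ATP in LYMP1-003 cells (2500/well, complete medium) after 40 hr at 37 C, measured by CellTiter-Glo luminescence; AC50 values derive from standard Hill modelling.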

[18] = Cell Viability - LYMP2-011 (AID 969); details: LYMP2-011 lymphoblastoid cells viability; series mostly up to 92.2 µM;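 note: cells exposed to compound for 24 hours; 0% = DMSO only and full inhibition = 92 µM tetraoctylammonium bromide; nearly all actives have a fitted effect of over 60% in size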
In short: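 Cells seeded at 2500 per well rest 5 hr before compound addition, then incubate 24 hr at 37 C. CellTiter-Glo reagent is added for 30 min at room temperature before luminescence detection.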

[19] = qHTS Assay for Identification of Small Molecule Inducers of Hypoxia Response (AID 2120; active = well fitted curve in the direction sought with a large enough effect in the signal ratio, with a control signal flat, not every such curve was filed as active; the % refers to the signal ratio; note: 0% is about no effect); details: hypoxia response reporter cells, beta-lactamase ratio readout; series mostly up to 104 µM
In short: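 HRE-bla ME-180, 2500 cells/well, 0.5% dialyzed FBS medium; cpd titration, 17 h 37 degrees C; CCF4 2.5 h RT; Ex 405, Em 460/530 ratio -> %Activity, AC50.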

[20] = molecular target: Peroxisome proliferator-activated receptor alpha (Homo sapiens) (UniProt Q07869); assay: qHTS assay for small molecule agonists of the peroxisome proliferator-activated receptor alpha (PPARalpha) signaling pathway (AID 651778); details: PathHunter PPARalpha complementation, chemiluminescence, 6 h; max response: active compounds read high; note: % of control where 0% means no effect
In short: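 Chemiluminescence from complemented enzyme reported PPARalpha activation in cells after 6 hr of compound treatment at 37 C. The detection reagent was incubated for 60 min at room temperature, and compounds were scored as agonists.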

Sequence of Peroxisome proliferator-activated receptor alpha (Homo sapiens) (Q07869 whole entry, looked up): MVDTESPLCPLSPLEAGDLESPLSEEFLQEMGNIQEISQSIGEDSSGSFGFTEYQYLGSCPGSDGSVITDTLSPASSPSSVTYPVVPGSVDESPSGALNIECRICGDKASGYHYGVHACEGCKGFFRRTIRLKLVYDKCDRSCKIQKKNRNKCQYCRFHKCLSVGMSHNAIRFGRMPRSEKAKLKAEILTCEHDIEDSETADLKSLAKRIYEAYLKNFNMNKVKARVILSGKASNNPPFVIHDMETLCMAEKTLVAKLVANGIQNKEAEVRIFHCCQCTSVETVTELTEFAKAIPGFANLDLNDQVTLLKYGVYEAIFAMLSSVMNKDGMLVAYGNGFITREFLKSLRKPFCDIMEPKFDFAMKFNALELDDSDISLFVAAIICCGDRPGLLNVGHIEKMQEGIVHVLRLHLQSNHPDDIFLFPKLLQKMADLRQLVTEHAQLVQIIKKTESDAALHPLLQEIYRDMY

Cc1cccc([N+](=O)[O-])c1C
inactive: Potency [1] > 92 µM | Potency [2] > 92 µM | Potency [3] > 92 µM | Potency [4] > 92 µM | Potency [5] | Potency [6] | Potency [7] | activity change, negative = cytotoxicity [8] 1.97% | outcome [9] | outcome [10] | outcome [11] | outcome [12] | outcome [13] | outcome [14] | outcome [15] | Potency [16] | Potency [17] | Potency [18] | outcome [19] | max response [20] 2.79% and -1.9%

CC(=O)OC/C=C(\C)CCC=C(C)C
inactive: Potency [1] > 92 µM | Potency [2] > 92 µM | Potency [3] > 92 µM | Potency [4] > 92 µM | Potency [5] | Potency [6] | Potency [7] | activity change, negative = cytotoxicity [8] 8.38% | outcome [9] | outcome [10] | outcome [11] | outcome [12] | outcome [13] | outcome [14] | outcome [15] | Potency [16] | Potency [17] | Potency [18] | outcome [19] | max response [20] -5.73% and -0.163%

O=[N+]([O-])c1cccc(Cl)c1Cl
inactive: Potency [1] > 92 µM | Potency [2] > 92 µM | Potency [3] > 92 µM | Potency [4] > 92 µM | Potency [5] | Potency [6] | Potency [7] | activity change, negative = cytotoxicity [8] 4.81% | outcome [9] | outcome [10] | outcome [11] | outcome [12] | outcome [13] | outcome [14] | outcome [15] | Potency [16] | Potency [17] | Potency [18] | outcome [19] | max response [20] -3.44% and -1.57%

C=Cc1ccccc1Cl
inactive: Potency [1] > 92 µM | Potency [2] > 92 µM | Potency [3] > 92 µM | Potency [4] > 92 µM | Potency [6] | Potency [7] | activity change, negative = cytotoxicity [8] 4.39% | outcome [9] | outcome [10] | outcome [11] | outcome [12] | outcome [13] | outcome [14] | outcome [15] | Potency [16] | Potency [17] | Potency [18] | outcome [19] | max response [20] -0.389%

Cc1ccc(N)c([N+](=O)[O-])c1
inactive: Potency [1] > 92 µM | Potency [2] > 92 µM | Potency [3] > 92 µM | Potency [4] > 92 µM | Potency [5] | Potency [6] | Potency [7] | activity change, negative = cytotoxicity [8] 5.43% | outcome [9] | outcome [10] | outcome [11] | outcome [12] | outcome [13] | outcome [14] | outcome [15] | Potency [16] | Potency [17] | Potency [18] | outcome [19] | max response [20] -6.83% and -1.01%
